According to PubChem BioAssay (NCATS):
Records with an inconclusive call do not appear. The source made the active and inactive calls. Unless noted, calls come from the whole dose curve; as a rule, active = well fitted curve in either direction with a large enough effect (not every such curve was filed as active); inconclusive = small, poorly fitted or top-dose-only effect, or another doubt; inactive = flat fitted curve, though single readings scatter.

Assays:
[1] = qHTS Assay for Lipid Storage Modulators (AID 1519; calls by dose curve); details: Drosophila S3 cells, BODIPY lipid droplet/cell ratio, laser cytometry, cells loaded with oleic acid; for activity change, negative = inhibition: at 57.5 µM (top of the series)
In short: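 Cells seeded at 5,000 per well were treated with compounds over a concentration series and loaded with oleic acid (400 uM, as added). Lipid droplet fluorescence (488 nm excitation, 500-530 nm channel) was read by laser-scanning cytometry and normalized to 20 uM Triacsin C.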

[2] = molecular target: Lysosomal acid glucosylceramidase (Homo sapiens) (UniProt P04062); assay: Glucocerebrosidase-p2 (AID 348; in the data active = potency below about 10 µM; note: potency is the fitted concentration of half-maximal effect); details: purified GBA, blue fluorogenic substrate, 40 min
Lysosomal acid glucosylceramidase (Homo sapiens), sequence (P04062 whole entry, looked up): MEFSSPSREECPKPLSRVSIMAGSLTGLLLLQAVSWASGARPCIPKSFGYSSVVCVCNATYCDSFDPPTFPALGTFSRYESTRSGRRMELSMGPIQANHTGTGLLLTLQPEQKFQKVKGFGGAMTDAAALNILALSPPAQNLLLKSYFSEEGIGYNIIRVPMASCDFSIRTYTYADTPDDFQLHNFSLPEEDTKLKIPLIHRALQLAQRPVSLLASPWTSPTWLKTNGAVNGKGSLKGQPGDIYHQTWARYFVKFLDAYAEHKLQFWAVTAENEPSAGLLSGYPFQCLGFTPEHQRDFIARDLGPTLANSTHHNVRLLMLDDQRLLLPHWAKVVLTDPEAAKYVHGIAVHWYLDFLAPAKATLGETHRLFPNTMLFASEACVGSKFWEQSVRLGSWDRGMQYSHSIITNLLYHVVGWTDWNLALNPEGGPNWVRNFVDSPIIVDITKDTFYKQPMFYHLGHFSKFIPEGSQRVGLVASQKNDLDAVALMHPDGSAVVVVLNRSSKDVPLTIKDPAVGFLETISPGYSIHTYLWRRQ
In short: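 Compounds titrated from 0.6 nM upwards against 0.2 nM enzyme in pH 5.9 citric acid/KH2PO4, taurocholate, tween-20; blue fluorogenic substrate 80 uM, 40 min room temperature, stopped and read Ex 365/Em 440 for AC50.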

[3] = AP1 Signaling Pathway (AID 357); details: ME-180 AP-1-bla reporter, EGF-induced, beta-lactamase ratio, 5 h; at 7.69 µM (top of the series) unless noted;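 note: ME-180 reporter cells stimulated with EGF at its EC50 level; % is set by controls: 0 for no effect and ±100 for the full control effect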
In short: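 Titration-series screen for positive or negative modulators of EC50 EGF-induced signaling in ME-180 cells carrying an AP-1-driven beta-lactamase reporter. After 5 hours at 37 degrees Celsius, CCF4 460nm/530nm emission ratio gave %Activity; AC50 values derived.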

[4] = molecular target: Cytochrome P450 1A2 (Homo sapiens) (UniProt P05177); assay: p450-cyp1a2 (AID 410; calls by dose curve; note: potency is the fitted concentration of half-maximal effect;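 for activity change, negative = inhibition: -100% = full effect of reference inhibitor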); details: recombinant CYP1A2, luciferin-ME demethylation, luminescence; series mostly up to 57 µM
Cytochrome P450 1A2 (Homo sapiens), sequence (P05177 whole entry, looked up): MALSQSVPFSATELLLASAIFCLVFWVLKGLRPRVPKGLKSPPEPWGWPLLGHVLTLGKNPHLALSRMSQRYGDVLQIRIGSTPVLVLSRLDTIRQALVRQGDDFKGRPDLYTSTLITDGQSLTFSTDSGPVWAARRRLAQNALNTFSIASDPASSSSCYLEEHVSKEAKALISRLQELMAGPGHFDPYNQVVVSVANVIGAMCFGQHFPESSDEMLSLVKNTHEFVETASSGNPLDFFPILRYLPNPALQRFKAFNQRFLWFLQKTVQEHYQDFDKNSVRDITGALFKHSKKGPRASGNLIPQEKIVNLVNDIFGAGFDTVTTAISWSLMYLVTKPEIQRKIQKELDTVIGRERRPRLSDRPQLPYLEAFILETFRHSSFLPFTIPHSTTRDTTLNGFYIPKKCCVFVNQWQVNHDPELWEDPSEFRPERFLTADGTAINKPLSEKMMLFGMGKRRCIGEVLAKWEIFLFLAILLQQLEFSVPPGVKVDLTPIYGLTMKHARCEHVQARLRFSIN
In short: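 Luminescent readout of luciferin formed from Luciferin-ME by human CYP1A2; data normalized against complete inhibition by 57 uM furafylline. Enzyme 20nM, substrate 100uM at Km, 100mM KPO4 buffer, 60 min reaction at room temperature.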

[5] = NFAT Signaling Pathway (AID 444); details: Jurkat NFAT-bla M1, carbachol, beta-lactamase ratio, 5 h; at 7.69 µM (top of the series) unless noted;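 note: carbachol stimulus at about its EC50 of 1 µM final; % is set by controls: 0 for no effect and ±100 for the full control effect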
In short: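 Jurkat cells carrying an NFAT-driven β-lactamase reporter and co-transfected muscarinic M1 receptor were treated with compound plus carbachol (1 uM final, an EC50 level) for 5 h at 37 °C. CCF4 loading followed for 1 h at RT; 460/530 nm ratio gave %activity.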

[6] = Stat Signaling Pathway (AID 446); details: ME-180 SIE beta-lactamase reporter, IL-6 stimulated, 5 h; at 7.69 µM (top of the series) unless noted;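 note: ME-180 cervical cancer cells given 40 pM IL-6 alongside compound; SIE-controlled beta-lactamase reporter measured as 460/530 nm FRET emission ratio; % is set by controls: 0 for no effect and ±100 for the full control effect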
In short: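 Screening format detects activators and inhibitors alike: ME-180 SIE-bla cells stimulated at 40 pM IL-6 for 5 hrs with compound, then dual-emission beta-lactamase read at 405 nm excitation.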

[7] = molecular target: Glucocorticoid receptor (Homo sapiens) (UniProt P04150); assay: GR-GFP Redistribution (AID 450;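 active = compounds whose dose series gives a full or clear partial fitted curve of increased nuclear translocation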; note: potency is the fitted concentration of half-maximal effect); details: U2OS GR-GFP nuclear translocation, laser cytometry, 2 h
Glucocorticoid receptor (Homo sapiens), sequence (P04150 whole entry, looked up, the tested form may be a part): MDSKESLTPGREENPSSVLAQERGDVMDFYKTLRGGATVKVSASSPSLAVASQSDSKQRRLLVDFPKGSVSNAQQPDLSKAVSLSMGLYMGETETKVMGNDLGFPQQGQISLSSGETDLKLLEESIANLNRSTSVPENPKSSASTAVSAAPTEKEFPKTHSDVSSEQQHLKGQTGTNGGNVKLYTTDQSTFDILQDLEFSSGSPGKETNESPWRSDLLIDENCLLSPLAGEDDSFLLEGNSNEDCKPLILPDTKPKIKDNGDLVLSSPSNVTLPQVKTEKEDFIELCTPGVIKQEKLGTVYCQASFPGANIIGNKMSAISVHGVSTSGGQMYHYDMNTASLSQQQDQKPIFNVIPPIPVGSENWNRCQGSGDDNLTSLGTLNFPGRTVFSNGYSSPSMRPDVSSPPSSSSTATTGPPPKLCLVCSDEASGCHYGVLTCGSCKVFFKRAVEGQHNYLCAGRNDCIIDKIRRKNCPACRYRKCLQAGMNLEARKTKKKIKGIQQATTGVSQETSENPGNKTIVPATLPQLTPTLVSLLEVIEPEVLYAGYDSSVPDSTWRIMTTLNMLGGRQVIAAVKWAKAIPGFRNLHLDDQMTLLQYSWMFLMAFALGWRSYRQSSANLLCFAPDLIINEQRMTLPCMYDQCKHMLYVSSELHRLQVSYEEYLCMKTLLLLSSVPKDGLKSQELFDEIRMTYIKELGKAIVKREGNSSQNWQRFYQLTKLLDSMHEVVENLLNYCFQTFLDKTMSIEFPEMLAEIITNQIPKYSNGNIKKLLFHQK

[8] = molecular target: Glucocorticoid receptor (Homo sapiens) (UniProt P04150); assay: GR-EFC Redistribution (AID 451; calls by dose curve; note: potency is the fitted concentration of half-maximal effect); details: CHO-K1 GR-EFC translocation, beta-gal luminescence, 2 h
In short: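 CHO-K1 cells stably expressing nuclear-localized β-gal enzyme acceptor and GR fused C-terminally to the enzyme donor fragment; ligand-driven nuclear translocation restores β-gal by complementation. Compounds titrated up to 46 uM final, 2 h at 37 °C; luminescence read.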

[9] = molecular target: Mitogen-activated protein kinase 10 (Mus musculus) (UniProt Q61831); assay: JNK3 AlphaScreen Assay (AID 530); details: JNK3 lysate, c-Jun phosphorylation; series mostly up to 57.1 µM;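 note: kinase came from lysate of stimulated human HepG2 cells; signal reports phosphorylation of biotinylated GST-cJun 1-79 at Ser73 with 10 µM ATP; % is set by controls: 0 for no effect and ±100 for the full control effect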
In short: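 Inhibitors reduce antibody binding to phosphorylated biotin-cJun, lowering AlphaScreen luminescence. Lysates from HepG2 cells pre-activated by IL-1beta plus TNF-alpha supplied JNK3; compounds were titrated.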

[10] = molecular target: 3',5'-cyclic-AMP phosphodiesterase 4B (Homo sapiens) (UniProt Q07343); assay: qHTS Assay for Inhibitors of PDE-IV (AID 607; active = well fitted activation curve with a large enough effect in the main read-out, with a control signal flat, not every such curve was filed as active; note: % of control where 0% means no effect); details: HEK293 ACTOne CNG channel cells, membrane potential fluorescence; series mostly up to 22.9 µM
3',5'-cyclic-AMP phosphodiesterase 4B (Homo sapiens), sequence (Q07343 whole entry, looked up): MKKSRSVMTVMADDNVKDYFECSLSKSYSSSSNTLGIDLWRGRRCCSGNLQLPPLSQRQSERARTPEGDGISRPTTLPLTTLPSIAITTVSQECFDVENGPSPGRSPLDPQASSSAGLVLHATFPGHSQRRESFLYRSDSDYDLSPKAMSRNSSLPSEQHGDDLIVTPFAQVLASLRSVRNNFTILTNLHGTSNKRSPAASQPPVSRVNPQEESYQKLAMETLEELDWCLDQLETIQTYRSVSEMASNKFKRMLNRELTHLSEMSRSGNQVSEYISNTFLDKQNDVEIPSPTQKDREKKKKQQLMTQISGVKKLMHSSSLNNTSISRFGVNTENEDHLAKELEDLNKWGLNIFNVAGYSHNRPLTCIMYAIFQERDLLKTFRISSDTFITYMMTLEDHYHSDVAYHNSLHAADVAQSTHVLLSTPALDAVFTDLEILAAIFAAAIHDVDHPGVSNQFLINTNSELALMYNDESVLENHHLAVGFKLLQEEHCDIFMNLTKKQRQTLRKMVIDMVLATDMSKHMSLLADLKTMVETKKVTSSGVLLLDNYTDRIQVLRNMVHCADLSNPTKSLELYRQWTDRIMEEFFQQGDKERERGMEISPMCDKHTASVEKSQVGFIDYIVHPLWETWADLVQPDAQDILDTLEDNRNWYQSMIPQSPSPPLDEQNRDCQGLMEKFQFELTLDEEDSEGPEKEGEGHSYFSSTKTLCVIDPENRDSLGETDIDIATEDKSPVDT
In short: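 The readout is membrane depolarisation from a cAMP-sensing CNG channel, detected with a potential dye at ex 535/em 590. Cells were HEK293-derived (endogenous PDE-IV) at 1000 cells/well, titrated up to 22.9 uM final.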

[11] = molecular target: Cytochrome P450 3A4 (Homo sapiens) (UniProt P08684); assay: qHTS Assay for Activators of Cytochrome P450 3A4 (AID 885; active = well fitted curve in the direction sought with a large enough effect; an effect the other way counts as inactive or inconclusive; note: nearly all actives have a fitted effect of over 65% in size); details: recombinant CYP3A4, Luciferin-PPXE luminescence, 60 min; series mostly up to 57.1 µM
Cytochrome P450 3A4 (Homo sapiens), sequence (P08684 whole entry, looked up): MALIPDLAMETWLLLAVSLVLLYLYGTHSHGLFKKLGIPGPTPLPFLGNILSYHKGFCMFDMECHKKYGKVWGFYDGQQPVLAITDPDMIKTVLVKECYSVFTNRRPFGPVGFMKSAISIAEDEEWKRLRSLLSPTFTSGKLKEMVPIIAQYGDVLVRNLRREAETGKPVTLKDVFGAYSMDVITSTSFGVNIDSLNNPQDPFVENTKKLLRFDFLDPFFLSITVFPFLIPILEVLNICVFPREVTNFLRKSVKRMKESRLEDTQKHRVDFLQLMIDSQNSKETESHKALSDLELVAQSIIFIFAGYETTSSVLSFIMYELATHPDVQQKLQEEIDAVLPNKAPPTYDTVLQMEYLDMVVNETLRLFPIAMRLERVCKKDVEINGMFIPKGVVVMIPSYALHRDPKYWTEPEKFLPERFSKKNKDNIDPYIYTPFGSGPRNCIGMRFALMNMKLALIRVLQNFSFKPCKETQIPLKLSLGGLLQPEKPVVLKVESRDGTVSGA
In short: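 Steps: enzyme/substrate mix dispensed; compound added, 10 min RT; NADPH regeneration solution added, 60 min RT; luciferin detection buffer stops reaction; 20 min later luminescence measured.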

[12] = Confirmation and Secondary Assay for Modulators of Hemoglobin Beta Chain Splicing at IVS2 654 locus (AID 910; active = well fitted curve in the direction sought with a large enough effect; an effect the other way counts as inactive or inconclusive;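 note: per-well total GFP intensity by laser scanning cytometry after 2-day treatment; % of control where 0% means no effect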); details: HeLa EGFP-654 splicing reporter, GFP fluorescence, 48 h; series mostly up to 38.3 µM
In short: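 HeLa cells stably carrying EGFP interrupted by mutant beta-globin IVS2-654 intron (CMV-driven) were treated with compound for 2 days at 37C; corrected splicing was scored as total peak GFP intensity per well (488 nm excitation, 500-520 nm emission).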

[13] = Confirmation and Secondary Assay for Modulators of Hemoglobin Beta Chain Splicing at IVS2 705 locus (AID 930; active = well fitted curve in the direction sought with a large enough effect; an effect the other way counts as inactive or inconclusive;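 note: HeLa cells stably expressing the EGFP-705 splicing reporter; GFP fluorescence per well restored by corrected splicing of the IVS2-705 intron in EGFP; % of control where 0% means no effect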); details: HeLa EGFP-705 splicing reporter, GFP fluorescence, 48 h; series mostly up to 38.3 µM
In short: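 Splice-correction reporter: EGFP cDNA split by beta-globin intron 2 bearing the 705 mutation, stably in HeLa. Compound incubation 2 days, 37C; fluorescent objects 5-250 µm summed per well.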

[14] = molecular target: Ubiquitin carboxyl-terminal hydrolase 1 (Homo sapiens) (UniProt O94782); assay: Inhibitors of USP1/UAF1: Pilot qHTS (AID 504865; active = well fitted curve in the direction sought with a large enough effect; an effect the other way counts as inactive or inconclusive;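 note: rhodamine fluorescence freed from ubiquitin-rhodamine substrate followed over time; top concentration of the series differs between compounds; % is set by controls: 0 for no effect and ±100 for the full control effect; nearly all actives have a fitted effect of over 35% in size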); details: purified USP1/UAF1, Ub-rhodamine cleavage fluorescence; series mostly up to 54.9 µM
Ubiquitin carboxyl-terminal hydrolase 1 (Homo sapiens), sequence (O94782 whole entry, looked up): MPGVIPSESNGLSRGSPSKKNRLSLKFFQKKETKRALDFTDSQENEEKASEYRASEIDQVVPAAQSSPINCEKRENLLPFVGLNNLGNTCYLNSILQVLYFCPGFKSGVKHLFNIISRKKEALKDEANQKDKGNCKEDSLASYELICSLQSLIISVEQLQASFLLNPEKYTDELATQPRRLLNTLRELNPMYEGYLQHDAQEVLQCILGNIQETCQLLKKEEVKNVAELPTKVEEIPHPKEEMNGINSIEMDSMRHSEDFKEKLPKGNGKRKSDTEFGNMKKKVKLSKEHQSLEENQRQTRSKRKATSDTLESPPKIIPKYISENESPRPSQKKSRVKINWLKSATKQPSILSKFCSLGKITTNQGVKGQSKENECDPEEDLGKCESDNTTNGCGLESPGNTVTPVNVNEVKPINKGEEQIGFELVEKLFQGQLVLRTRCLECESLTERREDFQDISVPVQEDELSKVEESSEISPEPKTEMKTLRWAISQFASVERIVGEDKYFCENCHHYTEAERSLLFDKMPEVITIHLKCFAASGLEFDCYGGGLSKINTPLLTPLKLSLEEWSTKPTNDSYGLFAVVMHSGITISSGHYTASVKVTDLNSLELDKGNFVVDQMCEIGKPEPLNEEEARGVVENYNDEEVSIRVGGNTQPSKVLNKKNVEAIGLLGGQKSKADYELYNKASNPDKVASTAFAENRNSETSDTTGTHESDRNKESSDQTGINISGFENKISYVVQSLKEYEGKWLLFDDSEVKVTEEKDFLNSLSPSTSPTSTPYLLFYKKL
In short: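 1nM USP1/UAF1 + cpd, 15 min RT; start w/ Ub-Rho 150nM final; kinetic FL 480/540 nm, 6 reads q60 s. Buffer 50mM HEPES pH 7.8, 0.5mM EDTA, 1mM TCEP, 0.01% Tween-20, 0.1 mg/ml BSA.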

[15] = Primary qHTS for small molecule stabilizers of the endoplasmic reticulum resident proteome: Secreted ER Calcium Modulated Protein (SERCaMP) assay (AID 1508630; active = well fitted curve in the direction sought with a large enough effect; an effect the other way counts as inactive or inconclusive; note: potency is the fitted concentration of half-maximal effect); details: SH-SY5Y GLuc-SERCaMP (Gaussia luciferase released on ER calcium loss) secretion, thapsigargin, luminescence; series mostly up to 38.4 µM
In short: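 GLuc-SERCaMP-expressing SH-SY5Y cells, pretreated 16 h with compound, are challenged with thapsigargin to empty ER calcium stores; after 4 h, coelenterazine is added directly to the medium and luminescence is imaged.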

[16] = molecular target: Cytochrome P450 3A4 (Homo sapiens) (UniProt P08684); assay: qHTS Assay for Inhibitors and Substrates of Cytochrome P450 3A4 (AID 884; active = well fitted curve in the direction sought with a large enough effect; an effect the other way counts as inactive or inconclusive; note: potency is the fitted concentration of half-maximal effect; nearly all actives have a fitted effect of over 50% in size); details: recombinant CYP3A4, Luciferin-PPXE luminescence; series mostly up to 57.1 µM
In short: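 20 nM human CYP3A4 with 25 uM Luciferin-PPXE (at KM) in 200 mM KPO4, preincubated 10 min with compound; NADPH regeneration started a 60 min RT reaction. Luciferin detected by luminescence, normalized to 57 uM ketoconazole as full inhibition.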

[17] = molecular target: Cytochrome P450 2C19 (Homo sapiens) (UniProt P33261); assay: qHTS Assay for Inhibitors and Substrates of Cytochrome P450 2C19 (AID 899; active = well fitted curve in the direction sought with a large enough effect; an effect the other way counts as inactive or inconclusive; note: potency is the fitted concentration of half-maximal effect; nearly all actives have a fitted effect of over 60% in size); details: recombinant CYP2C19, luciferin-H EGE luminescence; series mostly up to 57.1 µM
Cytochrome P450 2C19 (Homo sapiens), sequence (P33261 whole entry, looked up): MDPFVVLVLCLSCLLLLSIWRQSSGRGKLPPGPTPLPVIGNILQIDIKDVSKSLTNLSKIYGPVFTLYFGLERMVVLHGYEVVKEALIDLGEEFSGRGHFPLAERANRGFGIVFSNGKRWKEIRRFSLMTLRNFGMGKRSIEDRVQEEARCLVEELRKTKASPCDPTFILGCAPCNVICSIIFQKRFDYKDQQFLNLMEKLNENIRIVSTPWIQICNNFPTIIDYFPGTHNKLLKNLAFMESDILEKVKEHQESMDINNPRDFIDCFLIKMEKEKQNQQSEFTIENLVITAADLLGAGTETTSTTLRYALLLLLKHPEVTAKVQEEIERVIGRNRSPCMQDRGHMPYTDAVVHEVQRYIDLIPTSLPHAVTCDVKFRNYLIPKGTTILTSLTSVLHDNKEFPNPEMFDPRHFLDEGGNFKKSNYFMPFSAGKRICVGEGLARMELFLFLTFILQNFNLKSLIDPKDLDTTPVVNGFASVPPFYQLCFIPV
In short: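 Human CYP2C19 (5nM) with Luciferin-H EGE at 10uM (its KM) in 50mM KPO4 was preincubated with compound for 10 min at 37C. NADPH regeneration started a 60 min 37C reaction. Luciferin was read by luminescence, normalized to 57uM ketoconazole.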

[18] = measured here: cell count channel max response
[19] = measured here: lipid channel max response

SMILES	activity change, negative = inhibition [1]	max response [1, 18]	max response [1, 19]	Potency [2]	activity change, negative = inhibition [3]	Potency [4]	activity change, negative = inhibition [5]	activity, negative = inhibition [6]	Potency [7]	Potency [8]	outcome [9]	Potency [10]	Potency [11]	outcome [12]	outcome [13]	Potency [14]	Potency [15]	Potency [16]	Potency [17]
NC(=O)C1=CN(C2OC(COP(=O)(O)OP(=O)(O)OC[C@H]3O[C@@H](n4cnc5c(N)ncnc54)[C@H](OP(=O)(O)O)[C@H]3O)C(O)C2O)C=CC1 (stereo partly specified)	-2.12% (inactive)	-24.1%	-21.9%	–	–	–	–	–	–	–	–	–	–	–	–	–	–	–	–
CN(C)c1ncnc2ccc(-c3ccccc3C#N)cc12	–	–	–	> 11.4 µM (inactive)	-24% (inactive)	0.398 µM (active)	20.3% (inactive)	18.9% (inactive)	> 46 µM (inactive)	> 46 µM (inactive)	inactive	inactive	inactive	inactive	inactive	inactive	inactive	–	–
O=C(Nc1ccccc1)N1CC2(CCN(C(=O)c3cccc(F)c3)CC2)C1	5.53% (inactive)	9.88%	20.2%	> 11.4 µM (inactive)	13.2% (inactive)	–	14.3% (inactive)	0.524% (inactive)	–	> 46 µM (inactive)	inactive	inactive	–	–	–	–	inactive	–	–
CN=C(N)NCCCC(N)C(=O)O (stereo unspecified)	0.52% (inactive)	-20%	-19.4%	–	–	–	–	–	–	–	–	–	–	–	–	inactive	–	–	–
Cc1ccccc1-c1cncnc1N(C)Cc1ccco1	8.25% (inactive)	-7.61%	2.41%	> 11.4 µM (inactive)	-3.79% (inactive)	15.8 µM (active)	–	11.8% (inactive)	–	> 46 µM (inactive)	inactive	inactive	inactive	inactive	inactive	–	inactive	1.58 µM (active)	5.01 µM (active)
Cc1noc(C)c1C(=O)N1CCC2(CCCN(C(=O)Nc3cccc(F)c3)C2)CC1	–	–	–	> 11.4 µM (inactive)	-3.17% (inactive)	15.8 µM (active)	-8.48% (inactive)	-0.0561% (inactive)	–	> 46 µM (inactive)	inactive	inactive	inactive	–	–	–	inactive	–	–
CC(C)NC(=O)N1CCCC2(CCN(C(=O)c3ccncc3)CC2)C1	3.7% (inactive)	13.8%	22%	> 11.4 µM (inactive)	-8.19% (inactive)	inactive	–	-5.11% (inactive)	–	> 46 µM (inactive)	inactive	inactive	inactive	–	–	–	inactive	–	–
c1ccc(-c2ccc(N3CC4(CCNCC4)C3)cc2)cc1	-2.41% (inactive)	-25%	-25.6%	> 11.4 µM (inactive)	5.34% (inactive)	15.8 µM (active)	–	4.95% (inactive)	–	> 46 µM (inactive)	–	inactive	inactive	–	–	–	inactive	–	–
CS(=O)(=O)N1CCC[C@@]2(CCN(Cc3ccccc3)C2)C1	2.55% (inactive)	2.42%	7.6%	> 11.4 µM (inactive)	0.761% (inactive)	–	1.85% (inactive)	23.6% (inactive)	–	> 46 µM (inactive)	inactive	inactive	–	–	–	–	inactive	–	–
COc1ccc(Oc2ncc3nc(CCc4ccccc4)c(=O)n(C[C@H]4CCCO4)c3n2)cc1	–	–	–	–	-25.6% (inactive)	–	-6.61% (inactive)	-17.3% (inactive)	> 9.22 µM (inactive)	> 46 µM (inactive)	inactive	inactive	–	–	–	inactive	35.5 µM (active)	–	–
c1ccc(-c2cccc(N3CC4(CCNCC4)C3)c2)cc1	-6.46% (inactive)	-7.34%	-10.1%	> 11.4 µM (inactive)	14.2% (inactive)	12.6 µM (active)	6.24% (inactive)	3.73% (inactive)	–	> 46 µM (inactive)	–	inactive	–	–	–	–	–	–	–
